Data on five compounds can be found in PubChem BioAssay.

Structures are written as SMILES. The source made the active and inactive calls.

Test [1] has as its system Plasmodium falciparum Sir2 (PF13_0152, Sir2A). Description: Plasmodium falciparum Sir2A binding compounds – biochemical, small-molecule microarray, 635 nm fluorescence, primary screen (AID 1098).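 Note: score merges spot fluorescence intensity with its signal-to-noise ratio.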 Conditions: fluorescence 635 nm, higher = more signal.
Test [2] can be described thus: probe aDKK1 binding to arrayed compounds – biochemical, biotinylated probe, 635/667 nm fluorescence, primary screen (AID 1099).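 Note: score merges 667nm spot fluorescence with signal to noise across triplicate slides.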 Conditions: small-molecule microarray, higher = more signal.
Test [3] can be described thus: probe aCHRDL2 binding to arrayed compounds – biochemical, biotinylated probe, 635/667 nm fluorescence, primary screen (AID 1100). The conditions noted are these: small-molecule microarray, higher = more signal.
A short description of test [4]: change in splice reporter luminescence, either direction, cell-based, HEK293, spliceosome inhibition project, primary screen (AID 1101).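 Note: HEK293 cells carrying a splicing-competent luciferase reporter gene; test concentration not given here.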 The conditions noted are these: HEK293 splicing luciferase reporter, 24 h, higher = more signal, called active from +8 up or from −8 down. (Reporter assays use an easily measured gene product as a stand-in for the process of interest.)

Test [5] addresses Fibroblast growth factor 10 (Homo sapiens) (UniProt O15520). In words: compounds binding fibroblast growth factor 10 – biochemical, small-molecule microarray, 635 nm fluorescence, primary screen (AID 1102). Conditions: FGF10 binding, fluorescence 635 nm, higher = more signal.
For test [6], the system named is glycogen synthase kinase-3 (GSK3A per assay name; protocol says GSK3B). Description: compounds binding glycogen synthase kinase-3 – biochemical, small-molecule microarray, 635 nm fluorescence, GSK3A, primary screen (AID 1103). Note: the record names both GSK3A and GSK3B. Conditions: fluorescence 635 nm, higher = more signal.
For test [7], the target named is Epidermal growth factor receptor (Homo sapiens) (UniProt P00533). Description: compounds binding epidermal growth factor receptor – biochemical, small-molecule microarray, 635 nm fluorescence, primary screen (AID 1104).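 Note: score merges 667 nm emission intensity with spot signal to noise over triplicate slides.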 The conditions noted are these: EGFR binding, higher = more signal.
Chain of Epidermal growth factor receptor (Homo sapiens) (P00533 whole entry, looked up): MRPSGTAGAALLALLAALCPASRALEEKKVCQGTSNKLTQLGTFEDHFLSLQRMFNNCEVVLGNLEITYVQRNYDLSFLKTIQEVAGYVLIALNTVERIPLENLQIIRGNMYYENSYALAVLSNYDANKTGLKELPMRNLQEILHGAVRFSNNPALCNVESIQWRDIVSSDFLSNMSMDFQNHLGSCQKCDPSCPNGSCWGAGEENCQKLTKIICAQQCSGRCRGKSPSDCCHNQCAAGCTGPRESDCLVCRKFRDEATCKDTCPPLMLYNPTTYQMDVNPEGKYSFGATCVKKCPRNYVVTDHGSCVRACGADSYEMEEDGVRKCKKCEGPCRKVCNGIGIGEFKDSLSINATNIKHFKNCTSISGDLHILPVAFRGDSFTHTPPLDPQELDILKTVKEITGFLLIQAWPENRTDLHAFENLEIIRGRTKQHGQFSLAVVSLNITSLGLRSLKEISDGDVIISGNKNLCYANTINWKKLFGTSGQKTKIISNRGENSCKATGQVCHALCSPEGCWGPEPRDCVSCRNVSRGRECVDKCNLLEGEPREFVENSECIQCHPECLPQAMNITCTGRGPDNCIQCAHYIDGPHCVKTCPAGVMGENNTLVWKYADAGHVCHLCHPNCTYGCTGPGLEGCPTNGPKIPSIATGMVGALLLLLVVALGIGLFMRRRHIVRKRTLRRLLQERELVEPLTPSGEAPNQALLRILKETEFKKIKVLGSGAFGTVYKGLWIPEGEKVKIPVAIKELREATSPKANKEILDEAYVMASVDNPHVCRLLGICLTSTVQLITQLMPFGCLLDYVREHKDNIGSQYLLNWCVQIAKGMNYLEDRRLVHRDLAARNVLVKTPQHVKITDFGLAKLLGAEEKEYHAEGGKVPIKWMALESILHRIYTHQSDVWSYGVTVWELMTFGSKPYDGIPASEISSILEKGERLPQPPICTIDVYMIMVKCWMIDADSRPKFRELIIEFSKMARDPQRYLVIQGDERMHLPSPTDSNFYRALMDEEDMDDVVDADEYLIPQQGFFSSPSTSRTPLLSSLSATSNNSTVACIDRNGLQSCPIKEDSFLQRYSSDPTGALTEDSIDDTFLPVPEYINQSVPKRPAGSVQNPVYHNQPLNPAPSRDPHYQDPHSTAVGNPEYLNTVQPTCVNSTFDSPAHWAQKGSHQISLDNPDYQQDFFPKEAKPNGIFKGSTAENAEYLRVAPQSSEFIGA
The target of test [8] is Follistatin-related protein 3 (Homo sapiens) (UniProt O95633). Description: compounds binding follistatin-related protein 3 – biochemical, small-molecule microarray, 635 nm fluorescence, primary screen (AID 1105).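 Note: score merges emission near 667 nm and signal to noise per printed spot across three slides.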 Conditions: FSTL3 binding, higher = more signal.
Chain of Follistatin-related protein 3 (Homo sapiens) (O95633 whole entry, looked up): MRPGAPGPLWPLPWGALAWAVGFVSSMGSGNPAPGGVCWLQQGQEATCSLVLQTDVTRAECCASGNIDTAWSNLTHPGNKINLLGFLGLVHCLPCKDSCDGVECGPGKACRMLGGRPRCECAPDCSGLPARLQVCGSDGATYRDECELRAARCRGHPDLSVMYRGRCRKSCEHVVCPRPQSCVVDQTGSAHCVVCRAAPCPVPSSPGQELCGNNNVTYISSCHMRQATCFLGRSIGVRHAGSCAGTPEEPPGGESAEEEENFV
Test [9] has as its target Dickkopf-related protein 1 (Homo sapiens) (UniProt O94907). Description: small molecules binding DKK1 protein – biochemical, small-molecule microarray, 635 nm fluorescence scan, primary screen (AID 1106).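 Note: score merges emission near 667 nm with signal to noise over three replicate slides.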 The conditions noted are these: higher = more signal.
Test [10] relates to Inhibin beta A chain (activin A). In words: small molecules binding activin A – biochemical, small-molecule microarray, 635 nm fluorescence scan, primary screen (AID 1107).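 Note: mouse activin A protein probed at 4.33 µg/mL on printed slides; score merges bound-protein fluorescence near 667 nm with spot signal-to-noise.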 The conditions noted are these: INHBA, higher = more signal.
Test [11] concerns Human papillomavirus type 1a protein E7 (residues 44-93). In words: small molecules binding HPV E7 44-93 – biochemical, small-molecule microarray, residues 44-93, 635 nm fluorescence, primary screen (AID 1108).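 Note: E7 fragment applied at 1 µg/mL in TBST for 1 h at 4 C; score combines spot fluorescence with its signal to noise ratio.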 The conditions noted are these: fluorescence 635 nm, higher = more signal.
The nature of test [12]: hepatitis C replication reporter changes, two-sided – Huh7 cells, luciferase reporter, HCV replication inhibitor project, primary screen (AID 1109).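 Note: huh7 hepatoma cells harbouring a luciferase neomycin HCV replicon reporter; luciferase luminescence as measure of HCV replicon replication; test concentration not given here.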 Conditions: Huh7 HCV replicon luciferase reporter, 48 h; higher = more signal.
Test [13] addresses Left-right determination factor 2 (Homo sapiens) (UniProt O00292). In words: small molecules binding LEFTY2 protein – biochemical, small-molecule microarray, 635 nm fluorescence scan, primary screen (AID 1110). Conditions: higher = more signal.
Test [14] addresses Calmodulin-1 (Homo sapiens) (UniProt P0DP23). In words: small molecules binding calmodulin-1 with EGTA – biochemical, small-molecule microarray, Cy5-labelled CALM1, profiling panel (AID 1111).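 Note: labelled calmodulin applied in Tris saline Tween buffer holding calcium plus EGTA and DTT.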 Conditions: Cy5-CALM1 binding fluorescence, higher = more signal.
The target is the same in test [15]. In words: small molecules binding Ca-loaded calmodulin-1 – biochemical, small-molecule microarray, Cy5-labelled CALM1, plus calcium, artefact control for SMM control-protein annotation, profiling panel (AID 1112).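 Note: score merges spot fluorescence with signal to noise from triplicate slides.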 The conditions noted are these: Cy5-CALM1 binding fluorescence, higher = more signal.
A short description of test [16]: probe aWnt5a binding to arrayed compounds – biochemical, biotinylated probe, 635/667 nm fluorescence, primary screen (AID 1113).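 Note: score merges 667 nm fluorescence intensity with signal-to-noise per printed feature.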 The conditions noted are these: small-molecule microarray, higher = more signal.
Test [17] can be described thus: probe aShh binding to arrayed compounds – biochemical, biotinylated probe, 635/667 nm fluorescence, primary screen (AID 1114).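 Note: probe is biotin-labelled aShh protein from a stem cell growth factor screen; measures binding of labelled protein to compounds printed on the slide; score merges feature fluorescence at 667 nm with signal-to-noise.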 Conditions: small-molecule microarray, higher = more signal.
Test [18] can be described thus: probe aNog binding to arrayed compounds – biochemical, biotinylated probe, 635/667 nm fluorescence, primary screen (AID 1115).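 Note: probe is biotinylated aNog protein used at 0.15 µg/mL for 1 h at 4 C; z-score combines 667 nm fluorescence of each spot with its signal to noise.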 The conditions noted are these: small-molecule microarray, higher = more signal.
The target in test [19] is Torsin-1A-interacting protein 1 (Homo sapiens) (UniProt Q5JTV8). In words: compound microarray binding of lysate hLAP1 – cell lysate, small-molecule microarray, COS7 lysate, 635/667 nm fluorescence, primary screen (AID 1116). Conditions: 635 nm fluorescence, higher = more signal.
Chain of Torsin-1A-interacting protein 1 (Homo sapiens) (Q5JTV8 whole entry, looked up): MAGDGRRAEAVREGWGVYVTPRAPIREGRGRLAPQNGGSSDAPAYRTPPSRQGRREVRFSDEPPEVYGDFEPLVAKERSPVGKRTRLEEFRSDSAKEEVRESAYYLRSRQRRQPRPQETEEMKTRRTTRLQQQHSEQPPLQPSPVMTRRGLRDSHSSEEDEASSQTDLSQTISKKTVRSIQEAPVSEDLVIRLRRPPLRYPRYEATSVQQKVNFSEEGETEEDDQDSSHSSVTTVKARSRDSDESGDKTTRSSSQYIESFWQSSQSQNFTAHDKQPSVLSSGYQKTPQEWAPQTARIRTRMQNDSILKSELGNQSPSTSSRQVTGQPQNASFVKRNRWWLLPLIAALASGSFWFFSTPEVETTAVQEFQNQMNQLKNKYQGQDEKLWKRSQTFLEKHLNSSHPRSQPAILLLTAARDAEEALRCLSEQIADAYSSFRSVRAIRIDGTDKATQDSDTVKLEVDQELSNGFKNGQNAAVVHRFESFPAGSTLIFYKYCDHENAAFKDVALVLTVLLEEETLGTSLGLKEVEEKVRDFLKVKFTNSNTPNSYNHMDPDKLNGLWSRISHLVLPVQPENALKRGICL
Test [20] deals with Alpha-bungarotoxin (Bungarus multicinctus) (UniProt P60615). In words: compounds binding labelled alpha-BTX control protein – biochemical, small-molecule microarray, Alexa647 label, 635/667 nm fluorescence, artefact control for SMM control protein annotation, profiling panel (AID 1117). Conditions: alpha-BTX-A647 binding fluorescence, higher = more signal.
Chain of Alpha-bungarotoxin (Bungarus multicinctus) (P60615 whole entry, looked up): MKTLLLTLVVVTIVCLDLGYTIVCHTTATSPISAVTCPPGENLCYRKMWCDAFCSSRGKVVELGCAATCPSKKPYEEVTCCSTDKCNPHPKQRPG

Chain of Left-right determination factor 2 (Homo sapiens) (O00292 whole entry, looked up): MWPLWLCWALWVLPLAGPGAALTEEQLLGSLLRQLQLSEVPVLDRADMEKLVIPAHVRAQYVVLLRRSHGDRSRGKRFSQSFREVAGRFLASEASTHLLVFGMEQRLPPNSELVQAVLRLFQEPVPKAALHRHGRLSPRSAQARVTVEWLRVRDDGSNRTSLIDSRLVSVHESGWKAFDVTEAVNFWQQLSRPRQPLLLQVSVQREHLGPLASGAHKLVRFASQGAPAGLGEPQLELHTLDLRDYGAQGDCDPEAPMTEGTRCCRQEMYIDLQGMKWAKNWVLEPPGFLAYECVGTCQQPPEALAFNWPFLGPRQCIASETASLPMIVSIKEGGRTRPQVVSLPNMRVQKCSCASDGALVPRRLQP
Chain of Fibroblast growth factor 10 (Homo sapiens) (O15520 whole entry, looked up): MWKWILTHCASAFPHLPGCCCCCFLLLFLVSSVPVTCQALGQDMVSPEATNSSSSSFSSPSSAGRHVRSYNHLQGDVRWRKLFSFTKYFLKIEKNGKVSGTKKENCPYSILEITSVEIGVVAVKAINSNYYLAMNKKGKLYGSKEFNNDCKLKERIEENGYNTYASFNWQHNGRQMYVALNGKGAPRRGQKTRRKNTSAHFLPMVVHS
Chain of Dickkopf-related protein 1 (Homo sapiens) (O94907 whole entry, looked up): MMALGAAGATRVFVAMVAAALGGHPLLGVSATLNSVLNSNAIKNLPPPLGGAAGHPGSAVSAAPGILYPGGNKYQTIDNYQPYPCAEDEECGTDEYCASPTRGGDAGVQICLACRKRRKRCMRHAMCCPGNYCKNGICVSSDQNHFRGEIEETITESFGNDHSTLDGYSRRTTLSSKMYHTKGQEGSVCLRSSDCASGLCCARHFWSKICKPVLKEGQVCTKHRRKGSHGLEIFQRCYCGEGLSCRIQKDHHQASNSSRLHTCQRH

Consider `CCCCC(O)C1C=CC2C(=O)N(c3ccccc3)C(=O)C2N1Nc1ccccc1F` (stereo not given), for which the composite z-score is 1.24 in test [1]; 1.4 in [2]; 1.17 in test [3]; 0.857 in [5]; 0.827 in test [6]; -0.374 in test [7]. Besides, the composite z-score in [8] is 0.443; in test [9], -0.683; in test [10], 0.834; in [11] it was 0.392; in test [13], 0.22; in test [14], 1.48. Also, the composite z-score in test [15] is -0.124; in [16], 0.241; in test [17], 0.261; in test [18], 1.87; in test [19], 1.21; in test [20], 3.13. The figures for the z-score in test [4] and in test [12] were 0.826 (inactive) and -0.472, respectively.
On to `CC(C)(C)OC(=O)CC[C@@]1(C(N)=O)N=C(c2ccc(OCCCO)cc2)O[C@@H]1c1ccccc1`, for which the composite z-score in [1] is 1.19; in test [2], 0.307; in [3] it was 0.666; in test [5], 0.958; in test [6], 1.15; in test [7] it was -0.467. In addition, the composite z-score is 0.0089 in test [8]; -0.534 in [9]; 0.557 in test [10]; 1.38 in test [11]; -0.289 in test [13]; 0.31 in test [14]. Moreover, the composite z-score in test [15] was -0.216; in test [16], -0.0512; in test [17], -0.419; in test [18] it was -0.534; in test [19], 1.2; in [20], 0.646. Further, the values for the z-score in test [4] and in [12] were -0.0742 (inactive) and 0.14, respectively.
As to `[N-]=[N+]=Nc1ccccc1C[C@@]1(C(=O)NCCN2CCOCC2)N=C(c2ccc(OCCCO)cc2)O[C@@H]1c1ccccc1`, the composite z-score in [1] was found to be 1.57; in test [2] it was 0.532; in [3] it was 0.915; in test [5], 1.35; in test [6], 1.29; in test [7], 0.245. The composite z-score in test [8] turned out to be 1.21; in test [9] it was 0.461; in test [10] it was 0.847; in test [11], 1.47; in test [13], 0.248; in test [14], 0.797. The composite z-score was -0.3 in [15]; -0.0303 in test [16]; 0.315 in test [17]; -0.462 in [18]; 0.819 in test [19]; 0.597 in test [20]. Besides, the z-score is -0.724 (inactive) in test [4] and -1.32 in [12].
Regarding `CC(C)N1C(=O)[C@@]2(Cc3ccccc31)c1ccccc1C(=O)N(C1CCCCC1)[C@H]2c1ccc(CO)cc1`, the composite z-score in [1] was 1.15; in test [2] it was -0.307; in [3], -0.194; in test [5], 0.206; in [6], 0.856; in test [7], 0.507. For the same compound, the composite z-score in test [8] was 1.17; in [9], 0.788; in [10], 0.899; in test [11], 0.683; in [13], 0.0232; in test [14], -0.435. Further, the composite z-score in test [15] is -0.56; in test [16], -0.063; in [17], -0.195; in test [18], -0.399; in [19], 0.103; in [20] it was 0.284. The z-score in [4] is 0.0789 (inactive); in [12], -1.26.
`CCOC(=O)C[C@H]1[C@H](OC(=O)Cc2ccc3c(c2)OCO3)[C@@H](NC(=O)c2ccc(-c3ccccc3)cc2)c2cc(OCCCO)ccc2N1C(=O)Cc1ccc(OC)cc1`: the composite z-score in test [1] was 0.489; in test [2], 0.55; in test [3], 0.456; in test [5] it was 0.463; in [6] it was 0.116; in test [7] it was -0.0154. In addition, the composite z-score in test [8] is 0.543; in test [9], -0.0143; in [10], 0.0884; in [11], 0.911; in test [13] it was 0.253; in [14], 0.644. Further, the composite z-score is 0.0039 in test [15]; 0.0673 in [16]; 0.173 in [17]; 0.0804 in test [18]; 0.521 in [19]; -0.256 in test [20]. In addition, the results for the z-score in test [4] and in [12] were -2.01 (inactive) and -1.48, respectively.
